{"source": "PubChem BioAssay AID623901", "about": "(Broad Institute, 2012)", "note": "The campaign covered roughly 340,000 compounds. About 470 (0.14%) were called active. Many of the other results were omitted from the sample, so actives are more common in it than they were. A number with no mark means an inactive call.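 How the source made its calls: active means mean activation of 30% or more, with every replicate also reaching 30%; inconclusive means mean activation of 30% or more but some replicate falls short; inactive means the rest.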"}
{"test": "small molecules raising miR-122 sensor signal – cell-based, Huh7 psiCHECK-miR122, Renilla luciferase, single point, primary screen (AID 623901);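 further: 0% = median of neutral control wells and 100% = median of positive control wells; higher luciferase signal means stronger suppression of miR-122 activity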", "conditions": "48 h, at 12.5 µM, active compounds read high"}
{"molecule": "C[C@H](O)C#Cc1ccc2c(c1)O[C@H](CN(C)Cc1cncnc1)[C@H](C)CN([C@@H](C)CO)S2(=O)=O", "activation": "-0.322%"}
{"molecule": "C[C@@H]1CN([C@H](C)CO)S(=O)(=O)c2ccc(-c3ccccc3)cc2O[C@@H]1CN(C)C(=O)CC1CC1", "activation": "-0.601%"}
{"molecule": "CCCC#Cc1ccc2c(c1)O[C@H](CN(C)C(=O)CC)[C@@H](C)CN([C@H](C)CO)S2(=O)=O", "activation": "-45.7%"}
{"molecule": "CC(C)C(=O)Nc1ccc2c(c1)C(=O)N(C)[C@@H]1CC[C@@H](CC(=O)NCCc3ccccc3)O[C@H]1CO2", "activation": "56.7% (active)"}
{"molecule": "CS(=O)(=O)N(CC(=O)Nc1ccc(Cl)c(Cl)c1)C1CCCCC1", "activation": "-174%"}
{"molecule": "O=C(c1ccccc1F)N1C[C@H]2[C@@H](c3ccccc31)[C@@H](CO)N2C(=O)c1ccc(F)cc1", "activation": "-471%"}
{"molecule": "C[C@H](CO)N1C[C@H](C)[C@H](CN(C)C(=O)C2CCOCC2)Oc2ncc(C#Cc3ccccc3F)cc2C1=O", "activation": "-1.81%"}
{"molecule": "CCC(=O)N(C)C[C@@H]1Oc2ncc(C#Cc3cccnc3)cc2C(=O)N([C@@H](C)CO)C[C@@H]1C", "activation": "-1.27%"}
{"molecule": "C[C@H]1CN([C@@H](C)CO)C(=O)c2cc(-c3cccc(F)c3)cnc2O[C@@H]1CN(C)S(C)(=O)=O", "activation": "-3.18%"}
{"molecule": "C[C@@H]1CN([C@H](C)CO)S(=O)(=O)c2ccc(C#CCC3CCCC3)cc2O[C@H]1CN(C)C(=O)CC1CC1", "activation": "-0.08%"}
{"molecule": "Cc1ccc(S(=O)(=O)N(C)C[C@H]2Oc3ccc(NC(=O)CCC(F)(F)F)cc3C(=O)N([C@@H](C)CO)C[C@H]2C)cc1", "activation": "-99.9%"}
{"molecule": "C[C@H]1CN([C@@H](C)CO)S(=O)(=O)c2ccc(-c3ccccc3)cc2O[C@H]1CN(C)C(=O)CC1CC1", "activation": "4.7%"}
{"molecule": "COCC(=O)N(C)C[C@H]1Oc2cc(C#CC(C)C)ccc2S(=O)(=O)N([C@H](C)CO)C[C@@H]1C", "activation": "-9.28%"}
{"molecule": "C[C@@H]1CN([C@H](C)CO)C(=O)c2cccc(NS(=O)(=O)c3cn(C)cn3)c2O[C@H]1CN(C)CC1CC1", "activation": "-0.457%"}
{"molecule": "C[C@@H]1CN([C@H](C)CO)C(=O)c2cc(-c3ccncc3)cnc2O[C@@H]1CN(C)C(=O)Cc1cccnc1", "activation": "-6.69%"}
{"molecule": "COc1ccc(OC)c(S(=O)(=O)Nc2cccc(-c3ccc4nncn4n3)c2)c1", "activation": "-333%"}
{"molecule": "C[C@H]1CN([C@@H](C)CO)C(=O)c2cc(-c3cccc(F)c3)cnc2O[C@@H]1CN(C)Cc1cncnc1", "activation": "-0.0525%"}
{"molecule": "C[C@@H]1CN([C@H](C)CO)C(=O)c2cc(C#CC3CCCC3)cnc2O[C@@H]1CN(C)C(=O)C1CCC1", "activation": "-4.13%"}
{"molecule": "CC(C)C#Cc1ccc2c(c1)O[C@@H](CN(C)C(=O)CN(C)C)[C@@H](C)CN([C@H](C)CO)S2(=O)=O", "activation": "1.71%"}
